Source: PubChem
Hedgehog inh: blocks Sonic Hedgehog signaling. Shh-LIGHT2 Gli-luciferase reporter, 30 h. inhibition, % (test concentration not listed). AID 2313. 22,000 tested, 2.1% active;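 active = mean inhibition across valid replicates above about 65%, limit read from the data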;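 also: pathway switched on by Shh-conditioned medium diluted 1 in 25 in low serum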
NOMO-1 viab: STK33 inhibitor candidate reducing NOMO-1 cell viability. NOMO-1 AML viability, CellTiter-Glo luminescence, 72 h. AID 2330. 37,000 tested, 7.5% active. inhibition, % (concentration not given with the values); in the data active = inhibition above about 80%
PD-1 reverse act: reversal of PD-1 mediated T-cell inhibition; primary human CD4 T cells, PD-L1 beads, CellTiter-Glo 96 h; activation, % (test concentration not listed); 29,000 tested, under 10 active; call rule not given here;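 also: 0% = median vehicle wells and 100% = positive control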
Starred values were filed as active, the others as inactive. A selection: hits, their analogues and other compounds. The true share with any hit is near 7.7%.

For C[C@@H]1CN([C@H](C)CO)C(=O)c2cc(NC(=O)Nc3ccc4c(c3)OCO4)ccc2O[C@@H]1CN(C)Cc1ccc2c(c1)OCO2 the results were NOMO-1 viab 28.3 and PD-1 reverse act 0.9.
Screening Cc1ccc2oc(-c3ccc(C)c(NC(=O)COc4ccc(Br)cc4)c3)nc2c1 returned NOMO-1 viab 43.6 and PD-1 reverse act 3.5.
`C[C@H](CO)N1C[C@H](C)[C@H](CN(C)CC2CC2)Oc2c(NC(=O)Nc3ccc(C(F)(F)F)cc3)cccc2C1=O` gave Hedgehog inh -48.0, NOMO-1 viab 43.8 and PD-1 reverse act 0.2.
Screening Cc1ccc(S(=O)(=O)Nc2ccc3c(c2)CC(=O)N([C@@H](C)CO)C[C@@H](C)[C@@H](CN(C)Cc2ccc(C(=O)Nc4ccccc4N)cc2)O3)cc1 returned NOMO-1 viab 109.3* and PD-1 reverse act 1.1.
For CC(C)C1=CCC(C)/C(=C\c2ccc(Cl)cc2)C1=O (configuration not stated) the results were NOMO-1 viab 3.7 and PD-1 reverse act 0.6.
For C[C@@H]1CN([C@H](C)CO)C(=O)Cc2cc(NC(=O)Nc3cccc4ccccc34)ccc2O[C@@H]1CN(C)Cc1ccccc1 the results were Hedgehog inh 39.6, NOMO-1 viab 87.6* and PD-1 reverse act -1.1.
C[C@@H]1CN([C@@H](C)CO)C(=O)Cc2cc(NS(=O)(=O)c3cccs3)ccc2O[C@@H]1CN(C)Cc1ccc(C(=O)O)cc1 was read as Hedgehog inh -23.0, NOMO-1 viab -10.5 and PD-1 reverse act 2.6.
`CCC(C)C1NC(=O)C(CCC(=O)O)N(C)C(=O)C(C(C)C)N(C)C(=O)CNC(=O)C2CCCN2C(=O)C(Cc2ccccc2)NC(=O)C(C(C)CC)OC(=O)C(CCC(=O)O)N(C)C(=O)C(C(C)C)NC(=O)C2CCCCN2C1=O` (configuration not stated) gave Hedgehog inh 100.0*, NOMO-1 viab 110.1* and PD-1 reverse act 2.1.
`Fc1ccccc1OCCSc1nc2ccccc2s1` gave Hedgehog inh -88.1, NOMO-1 viab 11.6 and PD-1 reverse act 0.0.
Screening COc1ccc(OC)c(CCCCc2cc(OC)ccc2OC)c1 returned Hedgehog inh 1.7, NOMO-1 viab 14.8 and PD-1 reverse act 0.2.
For C[C@H](CO)N1C[C@H](C)[C@H](CN(C)Cc2ccc(C(F)(F)F)cc2)Oc2ccc(NC(=O)Nc3ccccc3)cc2CC1=O the results were NOMO-1 viab 86.3*.
For Cc1ccc(C(=O)Nc2sc3c(c2C(=O)NCc2ccco2)CCCC3)cc1 the results were NOMO-1 viab 19.2.
For Cc1csc2sc(-c3ccnc(SCC(=O)NCc4ccccc4)n3)c(C)c12 the results were NOMO-1 viab 112.9* and PD-1 reverse act -1.6.
`C[C@@H]1CN([C@H](C)CO)C(=O)c2cccc(NC(=O)c3nc4ccccc4s3)c2O[C@@H]1CN(C)CC1CCCCC1` gave Hedgehog inh 3.3, NOMO-1 viab 32.5 and PD-1 reverse act -2.0.
C[C@H]1CN([C@@H](C)CO)C(=O)Cc2cc(NC(=O)CCC(F)(F)F)ccc2O[C@@H]1CN(C)Cc1ccc(-c2ccccc2)cc1 was read as Hedgehog inh 6.8 and NOMO-1 viab 97.1*.
`Cc1ccc(-c2nc(SCC(=O)c3ccccc3)n[nH]2)cc1` gave NOMO-1 viab 15.1.
`CCc1cccc(OCC(=O)Nc2cc([N+](=O)[O-])ccc2O)c1` gave NOMO-1 viab 16.3 and PD-1 reverse act 1.4.
Screening C[C@@H]1CN([C@H](C)CO)C(=O)Cc2cc(NS(=O)(=O)c3ccc(F)cc3)ccc2O[C@H]1CN(C)Cc1ccc(C(=O)Nc2ccccc2N)cc1 returned NOMO-1 viab inconclusive and PD-1 reverse act -2.6.
`CCOC(=O)c1c(NC(=O)C(C)Oc2ccccc2C)sc2c1CCCC2` (configuration not stated) gave NOMO-1 viab 7.4.
`CC(NS(=O)(=O)c1ccc(Br)cc1)C(=O)Nc1cccc(F)c1` (configuration not stated) gave NOMO-1 viab 5.8 and PD-1 reverse act 0.1.
Screening Cc1ccccc1-c1nc(C#N)c(NCCN2CCOCC2)o1 returned NOMO-1 viab 27.6 and PD-1 reverse act -0.5.
Screening CC(C)C12CC1C(C)(O[C@@H]1O[C@H](CO)[C@@H](O)[C@H](O)[C@H]1O)CC2=O (some centres not stated) returned Hedgehog inh -1.2.
`C=CCNC(=O)c1c(NC(=O)C2COc3ccccc3O2)sc2c1CCCC2` (configuration not stated) gave NOMO-1 viab 73.7 and PD-1 reverse act -6.3.
`COc1cc(-c2ccccn2)nc(/C=N/O)c1S(C)=O` (configuration not stated) gave Hedgehog inh 82.8*.
O=C(CSc1nnc(-c2cccc(Cl)c2)n1-c1ccccc1)Nc1ccccc1 was read as NOMO-1 viab -2.8.
